Assay results from PubChem BioAssay (Tox21).
Records with an inconclusive call do not appear. Where a call stands in place of a potency, no number is given. Activity calls are given as the source filed them. Calls follow the shape of the dose curve; as a rule, active = well fitted cell-killing curve with a large enough effect in the repeat runs; inconclusive = weak or mixed curves, or effect the other way; inactive = flat fitted curve, though single readings scatter.

Experiment: cAMP Responsive Elements (CRE) small molecule antagonists, cell-based qHTS assay: qHTS cell viability counter screen (AID 2060913); also: nearly all actives have a fitted effect of over 40% in size
Conditions: CRE-bla HEK293T viability, CellTiter-Glo luminescence, 5 h; series mostly up to 92.4 µM
Summary of the method: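 HEK293T CRE-bla, 2,000 cells/well, 18 h preincubation; cpd in DMSO + NKH477 0.25 uM final, 3 h 37 C/5% CO2; LiveBLAzer 2 h RT, then CellTiter-Glo 30 min RT, luminescence.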

SMILES	Potency	viability change, negative = cytotoxic
O=C(O)c1ccccc1C(=O)O	inactive	
Cc1cc2nc(N)sc2cc1C	inactive	
O=C(O)CCNC(=O)c1ccc(N=Nc2ccc(O)c(C(=O)O)c2)cc1	inactive	
CCCCCCCCCCC(=O)O	inactive	
CC(C)(O)c1ccc(C(C)(C)O)cc1	inactive	
CCOc1cccc(N)c1	inactive	
CCS(=O)(=O)CCn1c([N+](=O)[O-])cnc1C	inactive	
C[N+](C)(C)CC[N+]1(C)Cc2c(Cl)c(Cl)c(Cl)c(Cl)c2C1	inactive	
O=C(O[C@@H]1Cc2c(O)cc(O)cc2O[C@@H]1c1cc(O)c(O)c(O)c1)c1cc(O)c(O)c(O)c1	inactive	
Nc1ccc([N+](=O)[O-])c(N)c1	inactive	
CC(=O)/C=C/C1=C(C)CCCC1(C)C	inactive	
CCOC(=O)Nc1ccc(NCc2ccc(F)cc2)nc1N	inactive	
CC(=O)c1ccc2ccccc2c1	inactive	
CC[C@H]1OC(=O)[C@H](C)[C@@H](O[C@H]2C[C@@](C)(OC)[C@@H](O)[C@H](C)O2)[C@H](C)[C@@H](O[C@@H]2O[C@H](C)C[C@H](N(C)C)[C@H]2O)[C@](C)(O)C[C@@H](C)C(=O)[C@H](C)[C@@H](O)[C@]1(C)O	inactive	
O=C(O)CSCC(=O)NC1CCSC1=O (stereo not given)	inactive	
CCCCCCCCCCCCCCCC(=O)OC[C@H](O)[C@H]1OC(=O)C(O)=C1O	inactive	
O=c1[nH]ncc2ccccc12	inactive	
O=C(O)CCC(=O)c1ccc(-c2ccccc2)cc1	inactive	
C[Si](C)=O		7.47% [at 8.39 µM] (inactive)
C1=Cc2ccccc2C1	inactive	

SMILES	Potency	viability change, negative = cytotoxic
Cc1ccc(Cl)cc1Cl	inactive	
O=Cc1ccccc1Cl	inactive	
CC(Cc1ccccc1)(NC(=O)CN)c1ccccc1 (stereo not given)	inactive	
CC(C)O	inactive	
NS(=O)(=O)c1ccc(Cl)c(S(N)(=O)=O)c1	inactive	
COC(=O)CC#N	inactive	
[Na+]	inactive	
CN(C)N=Nc1ccccc1	inactive	
CC12CCC(C1)C(C)(C)C2O (stereo not given)	inactive	
CC(C)=CC=O	inactive	
CC(=O)OCC(=O)[C@@]1(O)[C@H](OC(C)=O)C[C@H]2[C@@H]3CCC4=CC(=O)C=C[C@]4(C)[C@@]3(F)[C@@H](O)C[C@@]21C	inactive	
CC(=O)NC(=O)c1ccccc1O	inactive	
CC(=O)OCCCc1ccccc1	inactive	
CC(C)C1CCC(O)CC1 (stereo not given)	inactive	
C=C(C)C(=O)OCCN(C)C	inactive	
CCOC(=O)CC(=O)c1ccccc1	inactive	
CCC1CCCCC1	inactive	
COC(=O)C1=C(C)NC(C)=C(C(=O)OCCc2ccc(N3CCN(C(c4ccccc4)c4ccccc4)CC3)cc2)C1c1cccc([N+](=O)[O-])c1 (stereo not given)	inactive	
CCCCCCCCCCCCCCCCCC(=O)OCC(O)CO (stereo not given)	inactive	
CC(=O)Nc1ccc(C)cc1	inactive	

Experiment: cAMP Responsive Elements (CRE) small molecule agonists, cell-based qHTS assay: qHTS cell viability counter screen (AID 2060914);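 also: viability read after 3 h of compound exposure; nearly all actives have a fitted effect of over 50% in size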
Conditions: CRE-bla HEK293T viability, CellTiter-Glo luminescence, 5 h; series mostly up to 92.4 µM
Summary of the method: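 CRE-bla HEK293T cells in 10% dialyzed FBS medium were exposed to compounds for 3 h at 37C after 18 h plating. CellTiter-Glo was then added in the same wells, and luminescence was read after 30 min at room temperature.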

SMILES	Potency	activity change, negative = cytotoxicity
O=C(O)c1ccccc1C(=O)O	inactive	
Cc1cc2nc(N)sc2cc1C	inactive	
O=C(O)CCNC(=O)c1ccc(N=Nc2ccc(O)c(C(=O)O)c2)cc1	inactive	
CCCCCCCCCCC(=O)O	inactive	
CC(C)(O)c1ccc(C(C)(C)O)cc1	inactive	
CCOc1cccc(N)c1	inactive	
CCS(=O)(=O)CCn1c([N+](=O)[O-])cnc1C	inactive	
C[N+](C)(C)CC[N+]1(C)Cc2c(Cl)c(Cl)c(Cl)c(Cl)c2C1	inactive	
O=C(O[C@@H]1Cc2c(O)cc(O)cc2O[C@@H]1c1cc(O)c(O)c(O)c1)c1cc(O)c(O)c(O)c1	inactive	
Nc1ccc([N+](=O)[O-])c(N)c1	inactive	
CC(=O)/C=C/C1=C(C)CCCC1(C)C	inactive	
CCOC(=O)Nc1ccc(NCc2ccc(F)cc2)nc1N	inactive	
CC(=O)c1ccc2ccccc2c1	inactive	
CC[C@H]1OC(=O)[C@H](C)[C@@H](O[C@H]2C[C@@](C)(OC)[C@@H](O)[C@H](C)O2)[C@H](C)[C@@H](O[C@@H]2O[C@H](C)C[C@H](N(C)C)[C@H]2O)[C@](C)(O)C[C@@H](C)C(=O)[C@H](C)[C@@H](O)[C@]1(C)O	inactive	
O=C(O)CSCC(=O)NC1CCSC1=O (stereo not given)	inactive	
CCCCCCCCCCCCCCCC(=O)OC[C@H](O)[C@H]1OC(=O)C(O)=C1O	inactive	
O=c1[nH]ncc2ccccc12	inactive	
O=C(O)CCC(=O)c1ccc(-c2ccccc2)cc1	inactive	
C[Si](C)=O		-0.0708% [at 8.39 µM] (inactive)
C1=Cc2ccccc2C1	inactive	

SMILES	Potency	activity change, negative = cytotoxicity
Cc1ccc(Cl)cc1Cl	inactive	
O=Cc1ccccc1Cl	inactive	
CC(Cc1ccccc1)(NC(=O)CN)c1ccccc1 (stereo not given)	inactive	
CC(C)O	inactive	
NS(=O)(=O)c1ccc(Cl)c(S(N)(=O)=O)c1	inactive	
COC(=O)CC#N	inactive	
[Na+]	inactive	
CN(C)N=Nc1ccccc1	inactive	
CC12CCC(C1)C(C)(C)C2O (stereo not given)	inactive	
CC(C)=CC=O	inactive	
CC(=O)OCC(=O)[C@@]1(O)[C@H](OC(C)=O)C[C@H]2[C@@H]3CCC4=CC(=O)C=C[C@]4(C)[C@@]3(F)[C@@H](O)C[C@@]21C	inactive	
CC(=O)NC(=O)c1ccccc1O	inactive	
CC(=O)OCCCc1ccccc1	inactive	
CC(C)C1CCC(O)CC1 (stereo not given)	inactive	
C=C(C)C(=O)OCCN(C)C	inactive	
CCOC(=O)CC(=O)c1ccccc1	inactive	
CCC1CCCCC1	inactive	
COC(=O)C1=C(C)NC(C)=C(C(=O)OCCc2ccc(N3CCN(C(c4ccccc4)c4ccccc4)CC3)cc2)C1c1cccc([N+](=O)[O-])c1 (stereo not given)	inactive	
CCCCCCCCCCCCCCCCCC(=O)OCC(O)CO (stereo not given)	inactive	
CC(=O)Nc1ccc(C)cc1	inactive	
